Source: ChEMBL document CHEMBL4513216, “Probing the Open Global Health Chemical Diversity Library for Multistage-Active Starting Points for Next-Generation Antimalarials” (ACS Infect Dis, 2020)
The campaign covered roughly 69,000 compounds. About 8,600 (12%) showed an effect of 50% or more. The sample holds strong results, similar compounds and a random draw of the others, so the mix is not that of the screen.

Tested on: Plasmodium berghei
Assay: Screen against P. berghei liver stage (PbLuc), transformed with Luciferase, at 10uM
Assay type: functional, HepG2
Details: tested at 10 uM

Structure (SMILES)	INHIBITION
Cc1ccc(N2CCN(C(=O)CN3C[C@H]4CC[C@@H]3C4)CC2=O)cc1	32.1%
CNc1nc(C)c(C(=O)NCC(C)(C)N2CCCCC2)s1	-34.6%
COc1cccc(CN2CCC3(CCN(c4ncc(C)cn4)C3)C2=O)c1 (stereo not given)	37.9%
O=C(c1ncccn1)N1CCC[C@]2(C[C@H](OCC3CC3)CO2)C1	40.4%
CC(C)C(NC(=O)Nc1ccc(F)cc1)C(=O)N(C)C (stereo not given)	18.7%
O=S(=O)(CC1CCCCO1)Nc1cnn(Cc2ccccc2)c1 (stereo not given)	33.7%
O=C(c1ccncc1)N1CC[C@@H](O)[C@@H](O)[C@H](N2CCC(F)(F)CC2)C1	27.8%
CSCC(CCO)NC(=O)Nc1cc(Br)ccc1C (stereo not given)	-4.94%
CC(C)N(C)Cc1cc(=O)n2c(n1)CN(C(=O)c1cnccn1)CCC2	33.5%
O=C(CCCn1ccnc1)NC1CCCN(c2ccccc2Cl)C1 (stereo not given)	88%
CCN1CC2(CC1=O)CN(Cc1ccco1)CCN(C(=O)N(C)C)C2 (stereo not given)	5.14%
Clc1ccc2oc(C3CCN(Cc4nc(C5CC5)no4)CC3)nc2c1	42.6%
COc1ccc(Oc2cccnc2)cc1CN1CCCC1	49.4%
Cn1nc(CNC(=O)C2CCCCC2)cc1C1CC1	13.6%
CCN(CCO)C(=O)c1cc(Cn2c(C)nc3ccccc32)[nH]n1	24.9%
Cc1nc(CNC(=O)c2cc(COc3cccc(F)c3)[nH]n2)n[nH]1	10.1%
Cn1ccnc1CN(CCCO)C1CCCc2ccccc21 (stereo not given)	-26.8%
Cc1ccc(Nc2nccc(C3CCN(C(=O)CO)C3)n2)nc1 (stereo not given)	40.6%
Cc1ccccc1C(=O)Nc1ccc(OC2CCN(C)CC2)cc1	10.7%
O=C(C1CN(CC2CCOCC2)CC12CCOCC2)N1CCCC1 (stereo not given)	29.8%
Cc1nn(C)c(C)c1C1CCCN1CC(=O)NCc1ccco1 (stereo not given)	7.12%
CN(C(=O)Cc1ccccc1F)C1CCN(c2ccccn2)CC1	52.3%
CC(=O)N1CCCC1c1cc(N2CCN(C3CCCC3)CC2)cc(C)n1 (stereo not given)	34.5%
Cc1n[nH]c(C)c1C1COCCN1C(=O)c1ccc(Cl)o1 (stereo not given)	-0.482%
COCCC(=O)N1CCN(CC2CC2)c2ccccc21	14.9%
COc1ccc(CN2CCC3(CC2)CC(CC(=O)NC(C)C)CO3)cc1 (stereo not given)	18.6%
COc1ccc(C[C@H]2CN(C3CCOCC3)CC[C@@H]2OCC2CC2)cc1	29.7%
N#Cc1ccc(N2CCCC2Cn2cccn2)nc1 (stereo not given)	-155%

Structure (SMILES)	INHIBITION
CC(NC(=O)NCc1cc[nH]n1)c1ccc2c(c1)CCC(=O)N2 (stereo not given)	51.2%
O=C(NCc1csc2ccc(Cl)cc12)c1cc2n(n1)CCNC2	44.4%
CN(C)C(=O)[C@]12CCCN(CC3CC3)C[C@H]1CN(c1ccccn1)C2	0.618%
CCN1CCC(CC(=O)NCCc2nc(N)cc(O)n2)CC1	0.348%
COc1ccc(C)cc1CN1CCCC1c1noc(C2CC2)n1 (stereo not given)	80.3%
CC(=O)N1CCCN(Cc2cc(F)cc(Br)c2)CC1	33.4%
CCOC(=O)N1CCC2(CC1)N=C(CCC(C)C)NC2=O	-65%
O=C(O)[C@]12CCCN(Cc3ccncc3)C[C@H]1CN(c1ncccn1)C2	-20.1%
Cc1ccc2cccc(C(=O)NCCOCC3CC3)c2n1	-58.5%
CC(C)n1cnnc1CN(C)C(=O)c1cnn2ccccc12	38.2%
O=C(c1scc2c1OCCO2)N1CCOC(CCc2ccccc2)C1 (stereo not given)	75%
c1csc(CN2CCCN(c3ccc(Cn4ccnc4)cn3)CC2)c1	52.6%
CCC[C@H]1CN(Cc2cc(C)no2)C[C@@H]1NC(=O)C1(COC)CCC1	59.3%
c1cc(CN2CCCN(c3ccc4cc[nH]c4n3)CC2)ccn1	54.4%
O=C(O)C1CCCN(C(=O)CCn2ccc3c(Cl)cccc32)C1 (stereo not given)	63.1%
CCOC1CCCN(C(=O)c2nn(-c3ccccc3F)cc2O)C1 (stereo not given)	11.2%
Cc1cc(C)c2c(NC(C)c3nncn3C3CCCC3)ncnc2n1 (stereo not given)	35.1%
CC(=O)Nc1ccc(Cl)c(C(=O)N(C)C(C)c2ccncn2)c1 (stereo not given)	32.2%
Cc1cc(CN2CC[C@H]3C[C@H](C)O[C@@H]3C2)no1	34.1%
CCc1nc(CC(=O)NCC(Cc2ccc(F)cc2)C(N)=O)cs1 (stereo not given)	48.2%
NC(=O)C1CCN(C(=O)CCn2ccc3ccc(F)cc32)CC1	33%
CN(Cc1ccc(C#N)cc1)C(=O)c1ccn(C)c(=O)c1	33.4%
COCCN1CCOCC2(CCCN(Cc3cccc(F)c3)C2)C1 (stereo not given)	46.9%
NC(=O)CCSCc1ccc(Br)c(F)c1	52.8%
CC(=O)N1CCC(Nc2ccc(Br)cc2C#N)C1 (stereo not given)	7.39%
CN(C)CCO[C@H]1CN(Cc2ccc3c(c2)OCO3)[C@@H]2COC[C@H]12	33%
O=C(c1cscn1)N1CCO[C@H]2[C@@H](Oc3ccccn3)CC[C@@H]21	63.8%
